# Assay results taken from paper PMC4336329 (PLoS ONE, 2015).
# In all, about 310,000 compounds went through this assay and about 14,000 (4.5%) showed an effect of 50% or more. Effects have a minus sign here. Many of the other results were omitted from the sample, so strong results are more common in it than they were.
# Biological target: human ether-à-go-go-related gene (hERG) potassium channel (human, UniProt Q12809)
# Test: primary screen, population patch clamp on CHO cells stably expressing hERG; higher = less effect of the substance
# 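Further: peak tail current of the secondary pulse compared with the same well before compound.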
# Chain of human ether-à-go-go-related gene (hERG) potassium channel (Q12809 whole entry, looked up): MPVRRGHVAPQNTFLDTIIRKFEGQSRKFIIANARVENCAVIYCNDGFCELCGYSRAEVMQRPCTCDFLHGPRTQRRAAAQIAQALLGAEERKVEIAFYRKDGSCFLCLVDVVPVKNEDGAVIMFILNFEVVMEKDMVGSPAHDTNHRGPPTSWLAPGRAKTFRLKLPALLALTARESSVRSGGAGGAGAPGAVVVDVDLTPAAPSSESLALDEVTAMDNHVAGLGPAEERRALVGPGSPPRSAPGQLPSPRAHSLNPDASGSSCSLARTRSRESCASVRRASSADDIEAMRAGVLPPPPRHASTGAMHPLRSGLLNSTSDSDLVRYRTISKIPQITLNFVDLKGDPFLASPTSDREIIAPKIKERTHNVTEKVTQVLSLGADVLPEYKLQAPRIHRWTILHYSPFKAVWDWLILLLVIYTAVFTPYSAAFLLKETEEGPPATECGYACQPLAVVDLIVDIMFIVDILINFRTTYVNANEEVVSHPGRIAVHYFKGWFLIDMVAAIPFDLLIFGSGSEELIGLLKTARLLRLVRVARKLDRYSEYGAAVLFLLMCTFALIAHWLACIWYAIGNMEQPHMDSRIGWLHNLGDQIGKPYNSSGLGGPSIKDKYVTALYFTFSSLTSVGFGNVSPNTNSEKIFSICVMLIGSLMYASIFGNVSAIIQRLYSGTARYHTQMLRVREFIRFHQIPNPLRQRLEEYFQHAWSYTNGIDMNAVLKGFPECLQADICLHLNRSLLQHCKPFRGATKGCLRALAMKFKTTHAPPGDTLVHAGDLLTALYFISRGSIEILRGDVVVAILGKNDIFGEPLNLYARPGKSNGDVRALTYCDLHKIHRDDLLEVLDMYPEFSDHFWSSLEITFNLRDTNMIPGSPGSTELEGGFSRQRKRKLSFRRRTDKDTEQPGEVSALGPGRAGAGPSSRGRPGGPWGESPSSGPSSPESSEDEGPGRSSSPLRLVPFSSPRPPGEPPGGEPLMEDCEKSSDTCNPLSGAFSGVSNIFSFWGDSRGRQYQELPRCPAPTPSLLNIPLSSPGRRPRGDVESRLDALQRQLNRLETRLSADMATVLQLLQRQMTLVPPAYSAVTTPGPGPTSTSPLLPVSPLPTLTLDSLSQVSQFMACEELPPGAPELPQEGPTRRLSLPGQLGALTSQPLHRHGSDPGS
row,SMILES,"hERG current change (%, negative = inhibition) at 10uM [%]"
1,O=C(c1ccco1)N1N=C(c2cccs2)CC1c1ccc(F)cc1 (stereo not drawn),-29
2,CC(C)N(Cc1ccc(F)cc1)C(=O)c1cc2ccccc2oc1=O,19.5
3,Cc1ccc(C(=O)NNC(=O)c2ccc(-n3cncn3)c([N+](=O)[O-])c2)cc1,12.2
4,CCCCN=C1CC(C)(C)CC(=O)/C1=C(/O)CCCN1C(=O)c2ccccc2C1=O,-61.4
5,CCOc1ccc(C(=O)NCC(=O)Nc2ncccc2C)cc1OCC,18
6,COc1cccc(OC)c1C(=O)NC(=S)N1CCCCC1c1cccnc1 (stereo not drawn),-13
7,O=[N+]([O-])c1ccc(N2CCN(C(=S)Nc3ccccc3)CC2)cc1,-4.16
8,CCCC(=O)N1CCN(c2ccc(NC(=O)c3cccs3)cc2Cl)CC1,-66.8
9,CCOC(=O)Cn1c(-c2ccccc2)ccc(C#N)c1=O,8.28
10,Cc1cccc(C)c1NC(=O)CSc1ccc([N+](=O)[O-])cn1,-12.3
11,Cn1cnc2cc(NCc3ccccc3Cl)ccc21,-35
12,COC(=O)c1ccc(C23CC4(C2)[C@H](CN(C)[C@@H]4c2ccccc2)C3c2ccc(Cl)nc2)cc1 (stereo partly drawn),-28
13,COc1ccc(CC(=O)N2N=C(C)CC2(O)C(F)(F)F)cc1 (stereo not drawn),2.87
14,O=C(/C=C/c1ccco1)NCC1(c2ccccc2)CCCC1,-4.49
15,COc1cc2c(cc1OC)C(c1cc(OC)c(OC)cc1[N+](=O)[O-])N(C(C)=O)CC2 (stereo not drawn),26
16,C=CCNC(=O)c1cc(-c2cccnc2)nc2ccccc12,-34.7
17,Cc1ccc(S(=O)(=O)N2CCN(Cc3ccco3)CC2)c(C)c1,-35.6
18,FC(F)Sc1ccc(-n2c(-c3ccc(Cl)cc3)c[n+]3c2CCC3)cc1.[Br-],-92.6
19,COC(=O)CCC(=O)Nc1ccccc1C(N)=O,23.1
20,Cc1ccc2c(c1)N(C(=O)CCC(=O)NCc1ccccn1)CC(C)O2 (stereo not drawn),-7.23
21,COc1ccc(CC(=O)N(Cc2ccccc2)c2ccccc2)cc1S(=O)(=O)N1CCOCC1,1.07

row,SMILES,"hERG current change (%, negative = inhibition) at 10uM [%]"
1,Cc1ccc(/C=C/C(=O)NCCc2c[nH]c3ccccc23)o1,-7.78
2,C/C(CC(=O)N(C(C)C)C(C)C)=N\NC(=O)COc1ccc(Cl)cc1Cl,-22.6
3,COc1ccccc1CNc1ncnc2cc(OC)c(OC)cc12,-32
4,CCc1ccc(-c2cc3c(=O)n(CC(=O)NCCCN4CCN(C)CC4)ncn3n2)cc1,-4.24
5,Cc1cc(S(=O)(=O)N2CCCC(N(C)CCc3ccccn3)C2)c(C)s1 (stereo not drawn),-46.6
6,CC1CCC(C(C)C)C(OC(=O)Cn2nnc3c(cnn3-c3ccccc3)c2=O)C1 (stereo not drawn),3.74
7,CCc1cc2c(=O)n(Cc3ccco3)c(SCC(=O)N(C)C3CCS(=O)(=O)C3)nc2s1 (stereo not drawn),-79.1
8,O=C(NCc1cccs1)C1CCCN1C(=O)Nc1ccccc1 (stereo not drawn),21
9,COc1cccc(-c2sc3ccc(OC)cc3c2C#CCC(C)O)c1 (stereo not drawn),25.8
10,Cc1ccc(NC(=O)CN2CCN(Cc3ccccc3)CC2)c(Br)c1.Cl,-72.5
11,Cc1cccc2sc(NNC(=O)c3cc(-c4cccs4)nc4ccccc34)nc12,13.4
12,C=CCN(C(=O)C1=NN(C2CCS(=O)(=O)C2)C(=O)CC1)c1nc(-c2ccc([N+](=O)[O-])cc2)cs1 (stereo not drawn),-63.5
13,O=C1C=C(NCc2ccc(Cl)cc2)CC(c2ccco2)C1 (stereo not drawn),-82.2
14,CCOC(=O)c1c(C)oc2cc(Br)c(O)c(Br)c12,8.34
15,O=C(Cn1cnc2ccccc2c1=O)NCCC(=O)N1CCN(c2ccccc2)CC1,-7.6
16,Cc1c(-c2ccccc2)oc2c(C(=O)N3CCN(c4ccc([N+](=O)[O-])cc4)CC3)cccc2c1=O,-75.4
17,CC(=O)n1nc2nc(C)cc(C)c2c1N,13.9
18,CCOCCCNC(=S)N1CCCN(c2nc3cc(C)c(C)cc3cc2C#N)CC1,-36.4
19,N#Cc1ccccc1S(=O)(=O)N1CCN(CC(=O)NCC2(N3CCOCC3)CCCCC2)CC1,-27.3
20,COc1ccc(/C(N)=N/OC(=O)/C=C/c2ccccc2)cc1,-37.2
21,CC(=O)N/C(=C\c1ccccc1)C(=O)OCC(=O)N(CC(C)C)c1c(N)n(Cc2ccccc2)c(=O)[nH]c1=O,6.75

row,SMILES,"hERG current change (%, negative = inhibition) at 10uM [%]"
1,CCn1c2ccccc2c2cc(NC(=O)COC(=O)c3cc(OC)c(OC)cc3OC)ccc21,-3.41
2,Cc1ccc(S(=O)(=O)NC2=NCN(CCN3CCOCC3)CN2)cc1,8.55
3,COc1ccccc1NC(=O)Cn1c(C)nc2c(sc(=S)n2Cc2ccco2)c1=O,-32.6
4,O=C(COc1ccc(Cl)cc1)Nc1cccc(-c2ccc(N3CCOCC3)nn2)c1,0.684
5,O=c1[nH]c2cc3c(cc2cc1CN(Cc1cccnc1)Cc1nnnn1Cc1ccco1)OCCO3,-4.69
6,CC1CCC(C(C)C)C(OC(=O)Cn2c(-c3ccc(Br)cc3)[n+](C)c3ccccc32)C1.[Cl-] (stereo not drawn),-78.3
7,O=C(CSc1ccc(-c2ccco2)nn1)Nc1ccc(F)cc1F,-65.8
8,O=C(C[n+]1cccc2ccccc21)c1ccc(NC(=O)c2ccccc2)cc1.[Br-],8.45
9,C=CCc1ccccc1OCC(O)CN1CCN(CCO)CC1.Cl (stereo not drawn),11.3
10,Cc1ccc(Sc2ccc(C(=O)N3CCOCC3)cc2[N+](=O)[O-])cc1,-32.3
11,Cc1cc(C)nc(NC2=NCCN2C(=O)NC2CCCCC2)n1,-17.7
12,Cc1cc(N2CCOCC2)n2nc(C)c(-c3ccccc3)c2n1,9.17
13,CC(C)Oc1ccc(C(=O)O)cc1,16.5
14,O=C(C1CCC(C(=O)N2CCCCC2)CC1)N1CCCCC1 (stereo not drawn),6.09
15,O=C(C1=NN(c2ccccc2)C2C(=O)N(c3cccc(Cl)c3)C(=O)C12)c1ccccc1 (stereo not drawn),1.55
16,O=C(NCc1ccc2c(c1)OCO2)C1CC(=O)N(CCc2ccccc2)C1 (stereo not drawn),3.54
17,CCN1CCN(Cc2ccc(OCc3ccccc3)c(OC)c2)CC1,-17.7
18,Cc1ccc(NC(=S)Nc2ccc(OC(F)F)c(Cl)c2)cc1Cl,16.5
19,Cc1ccc(NC(=O)CNCc2ccccc2)c(Br)c1,0.831
20,CCOC(=O)Cn1c(=N)n(CCOc2ccc(OC)cc2)c2ccccc21.Cl,-56.4
21,COc1ccc(Cl)cc1NC(=O)CNc1ccccc1CN(C)C1CCCCC1,-37.9

row,SMILES,"hERG current change (%, negative = inhibition) at 10uM [%]"
1,Cc1onc(-c2ccccc2Cl)c1C(=O)Nc1cccc(-c2nc3ncccn3c2C)c1,-63
2,COc1ccc(OC)c(-n2cc3c(=O)n(C)c(=O)n(C)c3c2)c1,-8.58
3,COc1ccc(CNCC(=O)Nc2cc(C)nn2-c2nc(C)cc(C)n2)cc1OC,-56.8
4,CCOC(=O)C1CCN(S(=O)(=O)c2ccc(CNC(=O)c3ccccc3)s2)CC1,-50.3
5,O=C(Nc1ccc(Br)cc1Br)C1CC(=O)N(Cc2ccccc2)C1 (stereo not drawn),10.7
6,Cc1cc(N2CCN(C)CC2)nc2ccc(NC(=O)c3ccc(Br)o3)cc12,-77.4
7,CC1=C[C@H]2OC(=O)[C@@H](C)[C@H]2C[C@@H]2[C@H]1C[C@@H](O)[C@@]2(C)O,6.22
8,CCn1cc(CN2CCN(Cc3ccc(OC)c(C)c3C)C(CCO)C2)c(C)n1 (stereo not drawn),-23.1
9,CCS(=O)(=O)n1nc(-c2ccc(OC)cc2)nc1N,11.6
10,COC(=O)C1=C(C)N(c2ccc(Br)cc2)C(=O)/C1=C\c1ccco1,2.22
11,CCCOc1ccc(C2(C(=O)O)CCCC2)cc1,6.16
12,COC(=O)COc1ccc2c(=O)c(Oc3ccccc3Br)coc2c1,14
13,O=C(NCc1cccnc1)C1CCN(S(=O)(=O)c2cccc(C(F)(F)F)c2)CC1,2.69
14,CCOC(=O)C(C(=O)OCC)C1CCS(=O)(=O)C1 (stereo not drawn),14.4
15,COc1ccc2c(c1)c(C(=O)N/N=C/c1ccc(Br)cc1)c(C)n2C,-64.1
16,Cc1ccc(NC(=O)COC(=O)[C@H](C)NC(N)=O)c(C)c1,15.1
17,O=C(NCCc1nc2ccccc2[nH]1)c1ccc(Cl)c([N+](=O)[O-])c1,-56.2
18,O=S(=O)(c1ccccc1)c1cnc(-c2ccccc2)nc1N1CCCC1,41.8
19,CC(C)C(=O)Nc1sc2c(c1C#N)CCCCC2,9.53
20,CCOC(=O)c1cnc2c(cnn2C)c1NCCC(O)C(F)(F)F (stereo not drawn),0.469
21,O=C(CN1CCN(c2ccc([N+](=O)[O-])cc2)CC1)Nc1ccccn1,-77.9
